{"source": "paper PMC6664820", "about": "“Novel natural and synthetic inhibitors of solute carriers SGLT1 and SGLT2” (Pharmacology Research & Perspectives, 2019)", "note": "Among all 1,900 compounds or so, about 40 (2%) showed an effect of 50% or more. What follows is part of a selection rich in strong results, with near analogues and random picks from the rest. Residues, ends and D or L forms follow the SMILES beside them."}
{"target": "human SGLT1 (hSGLT1) (human, UniProt P13866)", "sequence (P13866 whole entry, looked up)": "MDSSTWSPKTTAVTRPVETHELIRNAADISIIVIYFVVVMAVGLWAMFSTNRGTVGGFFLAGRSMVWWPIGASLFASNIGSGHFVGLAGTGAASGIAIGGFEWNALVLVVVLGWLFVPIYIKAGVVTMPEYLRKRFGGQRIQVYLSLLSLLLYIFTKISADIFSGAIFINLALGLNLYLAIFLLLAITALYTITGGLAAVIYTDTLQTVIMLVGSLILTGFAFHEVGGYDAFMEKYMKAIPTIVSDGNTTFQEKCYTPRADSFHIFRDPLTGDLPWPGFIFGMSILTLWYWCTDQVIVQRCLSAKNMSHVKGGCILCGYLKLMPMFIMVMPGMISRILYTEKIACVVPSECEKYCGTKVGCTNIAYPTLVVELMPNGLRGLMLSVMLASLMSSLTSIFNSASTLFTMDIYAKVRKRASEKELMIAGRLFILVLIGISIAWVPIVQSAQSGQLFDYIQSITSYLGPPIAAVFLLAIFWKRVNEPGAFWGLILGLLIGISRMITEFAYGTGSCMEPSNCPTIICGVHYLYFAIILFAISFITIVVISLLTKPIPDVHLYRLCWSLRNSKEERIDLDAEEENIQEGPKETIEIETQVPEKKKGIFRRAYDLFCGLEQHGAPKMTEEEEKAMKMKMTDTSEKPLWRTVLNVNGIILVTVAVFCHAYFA", "assay": "primary screen, percent of control activity; higher = less effect of the substance", "design": "single well", "conditions": "50 µM", "method": "Two days before the assay, CHO‐wild type and CHO‐hSGLT1 cells were seeded in maintenance medium at 25 000 cells/well in clear‐bottom black 96‐well cell culture plates. Before the assay, cells were washed 3 times with 150 μL/well D‐glucose free DMEM with 0.3% (w/v) BSA. Library compounds at 50 μmol/L (singlicate) prepared in D‐glucose free DMEM with 160 μmol/L 1‐NBD‐glucose and 0.3% (w/v) BSA and negative controls (triplicate) were added at 100 μL/well and placed in a humidified incubator at 37°C with 5% CO2 for 90 minutes. Next, cells were washed 3 times with DMEM with 0.3% (w/v) BSA (150 μL/well). Care was taken to remove all medium after the last wash. Finally, 1‐NBD‐glucose was extracted from the cells by adding 10 μL/well isopropanol and orbital shaking for 5 minutes at 600 rpm, followed by incubation in the dark for 30 minutes. Fluorescence was measured on a Tecan Infinite M200 Microplate Reader (Tecan, Männedorf, Switzerland) with excitation at 445 nm and emission at 525 nm. The amount of 1‐NBD‐glucose taken up by the CHO‐wild type or CHO‐hSGLT1 cells in the presence or absence of test compounds was interpolated from 1‐NBD‐glucose calibration standards. The background uptake by CHO‐wild type was subtracted from the uptake by CHO‐hSGLT1. Background corrected uptake with test compound was expressed as a percentage of corrected uptake without test compound.", "units": {"NORMALIZED SGLT1 ACTIVITY (%)": "%"}}
{"smiles": "CC(=O)CC1CCCCN1.Cl", "note": "(stereo not drawn)", "NORMALIZED SGLT1 ACTIVITY (%)": 86}
{"smiles": "N[C@@H](Cc1ccccc1)C(=O)N[C@@H](Cc1ccc(O)cc1)C(=O)O", "note": "(H-Phe-Tyr-OH)", "NORMALIZED SGLT1 ACTIVITY (%)": 112}
{"smiles": "O=C(O[C@@H]1Cc2c(O)cc(O)cc2O[C@@H]1c1cc(O)c(O)c(O)c1-c1c([C@H]2Oc3cc(O)cc(O)c3C[C@H]2OC(=O)c2cc(O)c(O)c(O)c2)cc(O)c(O)c1O)c1cc(O)c(O)c(O)c1", "NORMALIZED SGLT1 ACTIVITY (%)": 99}
{"smiles": "CC(=O)Oc1ccc(Cl)c2cccnc12", "NORMALIZED SGLT1 ACTIVITY (%)": 202}
{"smiles": "O=C(O)c1cc(O)ccc1O", "NORMALIZED SGLT1 ACTIVITY (%)": 145}
{"smiles": "CCOP(=S)(OCC)Oc1cc(C)nc(C(C)C)n1", "NORMALIZED SGLT1 ACTIVITY (%)": 107}
{"smiles": "NS(=O)(=O)c1cc2c(cc1C(F)(F)F)NC(Cc1ccccc1)NS2(=O)=O", "note": "(stereo not drawn)", "NORMALIZED SGLT1 ACTIVITY (%)": 125}
{"smiles": "Cl.O=C(O)C1=CCNCC1", "NORMALIZED SGLT1 ACTIVITY (%)": 111}
{"smiles": "C/C=C(\\C)C(=O)O[C@@H]1c2c(ccc3ccc(=O)oc23)OC(C)(C)[C@@H]1OC(C)=O", "NORMALIZED SGLT1 ACTIVITY (%)": 5}
{"smiles": "CCOc1nc2cccc(C(=O)OC(C)OC(=O)OC3CCCCC3)c2n1Cc1ccc(-c2ccccc2-c2nnn[nH]2)cc1", "note": "(stereo not drawn)", "NORMALIZED SGLT1 ACTIVITY (%)": 36}
{"smiles": "CCCCc1nc(Cl)c(CO)n1Cc1ccc(-c2ccccc2-c2nnn[nH]2)cc1", "NORMALIZED SGLT1 ACTIVITY (%)": 249}
{"smiles": "CC1(C)CC[C@]2(C(=O)O)CC[C@]3(C)C(=CCC4[C@@]5(C)CC[C@@H](O)C(C)(C)C5CC[C@]43C)C2C1", "note": "(stereo partly drawn)", "NORMALIZED SGLT1 ACTIVITY (%)": 133}
{"smiles": "CC1=CC(=O)C2=C(C)CC[C@@H]3[C@H](OC(=O)[C@H]3C)[C@@H]12", "NORMALIZED SGLT1 ACTIVITY (%)": 109}
{"smiles": "CCCCCCc1ccc(O)cc1O.Nc1c2ccccc2nc2ccccc12", "NORMALIZED SGLT1 ACTIVITY (%)": 383}
{"smiles": "CN[C@@H]1[C@@H](O)C(OC2[C@@H](N)C[C@@H](N)[C@H](O[C@H]3O[C@H](C(C)O)[C@@H](O)[C@H](O)[C@H]3N)[C@H]2O)OC[C@]1(C)O.O=S(=O)(O)O.O=S(=O)(O)O", "note": "(stereo partly drawn)", "NORMALIZED SGLT1 ACTIVITY (%)": 82}
{"smiles": "Cc1nc2ccccn2c(=O)c1CCN1CCC(C(=O)c2ccc(F)cc2)CC1", "NORMALIZED SGLT1 ACTIVITY (%)": 129}
{"smiles": "COc1ccc(/C=C/c2cc(O)cc(O)c2)cc1", "NORMALIZED SGLT1 ACTIVITY (%)": 198}
{"smiles": "CN(C)CCC=C1c2ccccc2CCc2ccccc21.Cl", "NORMALIZED SGLT1 ACTIVITY (%)": 59}
{"smiles": "Nc1ccn(C2O[C@H](CO)[C@@H](O)[C@H]2O)c(=O)n1", "note": "(stereo partly drawn)", "NORMALIZED SGLT1 ACTIVITY (%)": 107}
{"smiles": "Cl.OC(CCN1CCCCC1)(c1ccccc1)C1CCCCC1", "note": "(stereo not drawn)", "NORMALIZED SGLT1 ACTIVITY (%)": 69}
{"smiles": "ClC1=C(Cl)C2(Cl)C3C4CC(C5OC45)C3C1(Cl)C2(Cl)Cl", "note": "(stereo not drawn)", "NORMALIZED SGLT1 ACTIVITY (%)": 136}
{"smiles": "Cn1nnnc1SCC1=C(C(=O)[O-])N2C(=O)C(NC(=O)C(O)c3ccccc3)C2SC1.[Na+]", "note": "(stereo not drawn)", "NORMALIZED SGLT1 ACTIVITY (%)": 150}
{"smiles": "C#CCN(C)Cc1ccccc1.Cl", "NORMALIZED SGLT1 ACTIVITY (%)": 134}
{"smiles": "CC(=O)O[C@H]1CC[C@@]2(C)C(C[C@@H](OC(C)=O)[C@@]3(C)C4=CC(=O)O[C@@H](c5ccoc5)[C@]4(C)CCC23)C1(C)C", "note": "(stereo partly drawn)", "NORMALIZED SGLT1 ACTIVITY (%)": 358}
{"smiles": "CC(C)NC(=N)NC(=N)Nc1ccc(Cl)cc1.Cl", "NORMALIZED SGLT1 ACTIVITY (%)": 130}
{"smiles": "CC1(C)C(=O)C=C[C@@]2(C)C1=C(O)C(=O)[C@]1(C)C2CC[C@@]2(C)[C@H](c3ccoc3)C[C@H]3O[C@]321", "note": "(stereo partly drawn)", "NORMALIZED SGLT1 ACTIVITY (%)": 45}
{"smiles": "O=C(Cc1ccccc1)NO", "NORMALIZED SGLT1 ACTIVITY (%)": 95}
{"smiles": "N#Cc1ccc2c(c1)N(CCCN1CCC(O)CC1)c1ccccc1S2", "NORMALIZED SGLT1 ACTIVITY (%)": 75}
{"smiles": "CC(C)[N+]1(C)C2CC[C@@H]1C[C@@H](OC(=O)C(CO)c1ccccc1)C2.[Br-]", "note": "(stereo partly drawn)", "NORMALIZED SGLT1 ACTIVITY (%)": 83}
{"smiles": "CC(C)COCC(CN(Cc1ccccc1)c1ccccc1)N1CCCC1.Cl", "note": "(stereo not drawn)", "NORMALIZED SGLT1 ACTIVITY (%)": 48}
{"smiles": "CCCCC(CC)CNC(=N)NC(=N)NCCCCCCNC(=N)NC(=N)NCC(CC)CCCC.Cl.Cl", "note": "(stereo not drawn)", "NORMALIZED SGLT1 ACTIVITY (%)": 36}
{"smiles": "C[N+](C)(C)CCCCCC[N+](C)(C)C.[Br-].[Br-]", "NORMALIZED SGLT1 ACTIVITY (%)": 95}
{"smiles": "COC(=O)[C@H]1[C@H]2C[C@H]3c4[nH]c5ccccc5c4CCN3C[C@H]2CC[C@@H]1O.Cl", "NORMALIZED SGLT1 ACTIVITY (%)": 110}
{"smiles": "CCCCCCCCCCCCCCCCOP(=O)([O-])OCC[N+](C)(C)C", "NORMALIZED SGLT1 ACTIVITY (%)": 79}
{"smiles": "CC(=O)OCC1=C(C(=O)[O-])N2C(=O)[C@@H](NC(=O)Cc3cccs3)[C@H]2SC1.[Na+]", "NORMALIZED SGLT1 ACTIVITY (%)": 140}
{"smiles": "CN1CCc2c(c3ccccc3n2Cc2ccccc2)C1.O=S(=O)(O)c1cccc2c(S(=O)(=O)O)cccc12", "NORMALIZED SGLT1 ACTIVITY (%)": 69}
{"smiles": "COc1ccc(CCC(=O)c2c(O)cc(O[C@@H]3O[C@H](CO)C(O)[C@H](O)C3O[C@@H]3O[C@@H](C)[C@H](O)[C@@H](O)[C@H]3O)cc2O)cc1O", "note": "(stereo partly drawn)", "NORMALIZED SGLT1 ACTIVITY (%)": 143}
{"smiles": "COc1ccc2c(c1)[C@@]1(C)CC[C@@H](O)C[C@@H]1CC2", "NORMALIZED SGLT1 ACTIVITY (%)": 116}
{"smiles": "CS(=O)(=O)O.OC(CCN1CCCCC1)(c1ccccc1)c1ccccc1", "NORMALIZED SGLT1 ACTIVITY (%)": 101}
{"smiles": "CCCCCCCCCCCCCCCCCC(=O)O.CC[C@H]1OC(=O)[C@H](C)[C@@H](O[C@H]2C[C@@](C)(OC)[C@@H](O)[C@H](C)O2)[C@H](C)[C@@H](O[C@@H]2O[C@H](C)C[C@H](N(C)C)[C@H]2O)[C@](C)(O)C[C@@H](C)C(=O)[C@H](C)[C@@H](O)[C@]1(C)O", "NORMALIZED SGLT1 ACTIVITY (%)": 106}
{"smiles": "CC(=O)[C@H]1CCC2C3CCC4=CC(=O)CC[C@]4(C)C3CC[C@@]21C", "note": "(stereo partly drawn)", "NORMALIZED SGLT1 ACTIVITY (%)": 38}
{"smiles": "Cc1ccsc1/C=C/C1=NCCCN1C.O=C(O)CC(O)(CC(=O)O)C(=O)O", "NORMALIZED SGLT1 ACTIVITY (%)": 91}
{"smiles": "O=P(O)(O)O.c1ccc(CN(CC2=NCCN2)c2ccccc2)cc1", "NORMALIZED SGLT1 ACTIVITY (%)": 87}
{"smiles": "CC(=O)[O][Hg][c]1ccccc1", "NORMALIZED SGLT1 ACTIVITY (%)": 4}
{"smiles": "CCOP(=S)(OCC)Oc1ccc2c(C)c(Cl)c(=O)oc2c1", "NORMALIZED SGLT1 ACTIVITY (%)": 118}
{"smiles": "CC(=O)O[C@@H]1CC[C@@]2(C)C(CC[C@]3(C)C2CC=C2C4CC(C)(C)CC[C@]4(C(=O)O)CC[C@]23C)C1(C)C", "note": "(stereo partly drawn)", "NORMALIZED SGLT1 ACTIVITY (%)": 141}
{"smiles": "Cl.Cl.NCCc1c[nH]cn1", "NORMALIZED SGLT1 ACTIVITY (%)": 140}
{"smiles": "CC(C)CCCC(C)C1CCC2C3CC(=O)[C@H]4C[C@@H](O)CC[C@]4(C)C3CC[C@]12C", "note": "(stereo partly drawn)", "NORMALIZED SGLT1 ACTIVITY (%)": 107}
